High-throughput results from PubChem BioAssay.
ALDH1A1 block: ALDH1A1 (human) enzyme inhibition | Purified ALDH1A1, NADH fluorescence, propionaldehyde substrate | AID 1030 | hit rate 7.3% among 220,000 | Potency, µM (doses to about 75.3 µM), for the others: at the top dose activity, negative = inhibition, usual class: inhibitors | P00352;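 further: potency means the concentration at half of the fitted maximal effect; plate controls were no enzyme wells and a reference inhibitor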
JMJD2E inh: JMJD2E (human) inhibition; JMJD2E catalytic domain, FDH-coupled NADH fluorescence (FDH is formaldehyde dehydrogenase); Potency, µM (highest dose often 57.1 µM), for inactives: at the top dose activity change, negative = inhibition, actives largely listed as inhibitors; hit rate 1.6% among 230,000;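 further: potency means the concentration at half of the fitted maximal effect; 0% = wells with enzyme and -100% = buffer wells without enzyme; nearly all actives have a fitted effect of over 50% in size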
Target sequence (B2RXH2 1-337 limits assumed): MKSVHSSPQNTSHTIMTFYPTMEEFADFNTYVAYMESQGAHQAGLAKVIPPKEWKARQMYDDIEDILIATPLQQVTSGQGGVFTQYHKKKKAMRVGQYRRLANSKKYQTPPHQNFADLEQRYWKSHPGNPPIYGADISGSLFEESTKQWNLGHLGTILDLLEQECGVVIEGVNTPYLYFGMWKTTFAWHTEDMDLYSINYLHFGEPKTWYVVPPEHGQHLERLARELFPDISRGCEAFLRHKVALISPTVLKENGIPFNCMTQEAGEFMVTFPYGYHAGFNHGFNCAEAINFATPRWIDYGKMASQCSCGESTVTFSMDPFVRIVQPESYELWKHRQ
PNC assembly inh: blocks assembly of the perinucleolar compartment. PC3M PTB-GFP, PNC prevalence imaging, 16 h; hits give low values. activity change (PNC), negative = inhibition, % at 10 µM. hit rate 3.1% among 140,000. AID 2417;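 active means readout at or below -70, meaning at least 70% loss of cells showing the perinucleolar compartment, a nuclear body marking cancer cells; inconclusive means readout between -30 and a set limit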;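 further: plate controls were DMSO wells for no effect and camptothecin positive control wells for full effect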
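Read-out is percentage of cells bearing a perinucleolar compartment, from automated 20x imaging of fixed, Hoechst-stained PC3M PTB-GFP cells. Cells were seeded 4 h, then exposed 16 h to compound (23 nl of library stock) in duplicate plates.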
HPGD block: blocks human HPGD enzyme activity | P15428 | purified HPGD, NADH fluorescence kinetic, PGE2 substrate | Potency, µM, for inactives: at the top dose activity change, negative = inhibition, hits mostly inhibitors | hit rate 4.3% among 150,000 | AID 894; further: potency means the concentration at half of the fitted maximal effect
Target sequence (P15428 whole entry, looked up): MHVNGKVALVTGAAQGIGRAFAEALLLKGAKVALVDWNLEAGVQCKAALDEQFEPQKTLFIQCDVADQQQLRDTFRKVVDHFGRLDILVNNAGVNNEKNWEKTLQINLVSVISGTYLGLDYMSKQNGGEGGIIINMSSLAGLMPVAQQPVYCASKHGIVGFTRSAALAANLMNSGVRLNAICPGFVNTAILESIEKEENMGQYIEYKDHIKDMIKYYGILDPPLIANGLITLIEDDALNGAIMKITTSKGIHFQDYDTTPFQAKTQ
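20 nM HPGD preincubated 15 min at room temperature with compound in 50 mM Tris-HCl pH 8, 0.01% Tween 20. Started with 1 mM NAD+ and 30 uM prostaglandin E2; NADH fluorescence (360/450 nm) read 5 times over 30-s intervals, last minus first.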
* = called active by the depositor; ? = inconclusive; . = not tested or not shown; [ ] = remark or other dose. This is a sample that favours compounds with a hit; in the whole collection about 11% have one here. Unless noted, the call rests on the fitted dose curve; in most records, active means well fitted inhibition curve with a large enough effect (not every such curve was filed as active); inconclusive means small, poorly fitted or top-dose-only effect, or another doubt; inactive means no such curve, though single readings can be large or run the other way. Unless noted, on the % scale 0 is the no-effect control and ±100 the full control effect.

SMILES | ALDH1A1 block | JMJD2E inh | PNC assembly inh | HPGD block
CC(=O)c1ccc(NC(=S)NCc2ccc(Cl)cc2Cl)cc1 | -3.4% | 1.7% | . | .
CCCCOC(=O)Nc1ccc(C(C)C)cc1 | 2.1% | 9.8% | 0.4 | 12.6µM*
COc1cccc(CNC(=O)C(=O)NCCc2ccc(OC)c(OC)c2)c1 | ? | 8.4% | -1.0 | -12.5%
Cn1c(=O)[nH]c(=O)c2c1nc(Br)n2Cc1ccccc1F | ? | -6.2% | -6.8 | -49.7%
Cc1ccc(C)n1CCN1CCN(CC(=O)Nc2cc(C(F)(F)F)ccc2Cl)CC1 | 28.2µM* | ? | 29.8 | -12.9%
CCOc1ccc2nc(COC(=O)c3ccncc3)c(C(=O)c3ccccc3)[n+]([O-])c2c1 | 0.8% | ? | . | .
c1ccc2nc(-c3nc4ccccc4o3)ccc2c1 | ? | 0.6% | -106.5* | ?
Cc1nn(-c2ccccc2)c(Cl)c1/C=C1/C(=N)N2N=C(C(C)C)SC2=NC1=O | ? | ? | ? | 22.4µM*
CC(C)(C)c1ccc(C(=O)c2c[nH]c(C(=O)NCCc3ccccn3)c2)cc1 | 1.9% | 4.7% | . | .
O=C(O)/C=C\c1ccc(Cn2ccnc2)cc1 | -7.8%[20.9 µM] | -4.9%[25.5 µM] | . | -6.8%
N#Cc1c(SCC(N)=O)nsc1SCc1ccccc1Cl | ? | 8.9% | -4.0 | -13.3%
Cc1cc(OCC(=O)NC(C)C)cc(C)c1Cl | -5.8% | 6.4% | -100.0* | -22.8%
CCOC(=O)C1(CCCc2ccccc2)CCN(C(=O)Cn2nc(C)nc2C)CC1 | . | -3.6% | . | .
C(=N\Nc1ccccc1)/c1ccc(N2CCOCC2)cc1 | 6.31µM* | ? | 63.5 | 14.1µM*
Nc1sc(-c2ccccc2)cc1C(=O)N/N=C/c1ccc(Cl)cc1 | . | -29.2% | . | .
O=[N+]([O-])c1ccc2c(c1)N([O-])C1(CCCCC1)[N+]2=O | . | 11.2µM* | . | .
O=C1C2C3C=CC(C3)C2C(=O)N1/N=C/c1cn(Cc2ccccc2)c2ccccc12 (centres undefined) | 10.0% | 8.1% | 27.1 | -5.5%
CC1=NNC(=O)C1C(c1ccccc1)C1C(=O)NN=C1C (centres undefined) | 31.6µM* | -1.7% | . | .
Cc1ccc2c(c1)C(O)(CC(=O)/C=C/C=C/c1ccccc1)C(=O)N2 (centres undefined) | -3.1% | -13.4% | -91.9* | -24.4%
Fc1ccc(NC(=S)NCc2cccs2)cc1 | -9.4% | -0.5% | -3.2 | 17.8µM*
O=C(Nc1ccccn1)c1ccc2c(c1)S(=O)(=O)c1ccccc1C2=O | 15.8µM* | 0.9% | 62.0 | -15.7%
NC(=S)Nc1cccc2cnccc12 | 13.0% | -2.7% | 21.1 | -2.9%
COc1cc(C(C)=O)ccc1Oc1ncnc2c1cnn2-c1ccc(F)cc1 | -8.6% | 8.1% | ? | 15.8µM*
N#CCCN1CCN(C(=O)c2c(N)no[n+]2[O-])CC1 | 2.0% | -2.1% | . | .
CCN(CC)S(=O)(=O)c1ccc(OC)c(NC(=S)Nc2ccc(C)c(C)c2)c1 | -13.8% | 1.5% | 11.9 | -7.1%
SMILES | ALDH1A1 block | JMJD2E inh | PNC assembly inh | HPGD block
COc1ccccc1OCC(=O)Nn1c(=S)[nH]c2ncccc2c1=O | -10.0% | 4.1% | 6.1 | -28.7%
COc1cccc(NC(=O)CN2CCN(S(=O)(=O)c3ccc(C(C)C)cc3)CC2)c1 | 22.4µM* | 2.8% | -27.9 | -14.9%
COc1ccc(-c2csc(COC(=O)C(C)(C)C)n2)cc1 | . | 3.7% | . | .
COc1ccc(-c2csc(NC(=O)C3COc4ccccc4O3)n2)cc1OC (centres undefined) | ? | -0.3% | . | .
Cc1ccc(NC(=O)C(c2ccc(Cl)cc2Cl)N2CCCC2)cc1 (centres undefined) | 8.3% | -6.1% | 57.5 | 1.7%
Cc1cc(C(=O)OCC(=O)N2CCOCC2)ccc1[N+](=O)[O-] | -8.5% | 9.6% | . | .
C=CCn1c(SCC(=O)Nc2ccc3c(c2)OCCO3)nnc1-c1ccccn1 | ? | 0.8% | -80.6* | -6.4%
Cc1ccc(S(=O)(=O)c2cccc(S(=O)(=O)N3CCCC3)c2)cc1S(=O)(=O)N1CCCC1 | ? | -3.4% | -21.1 | -5.6%
Cc1ccc(SC2CC(=O)N(c3ccc4c(c3)OCCO4)C2=O)cc1 (centres undefined) | 2.51µM* | 8.3% | . | .
Cc1[nH]c2ccccc2c1-c1cc(-c2cc(-c3c(C)[nH]c4ccccc34)on2)no1 | 2.5%[13.5 µM] | . | . | 0.5%
COCCNC(=O)C1=C(N)C(C(=O)Nc2ccc(C)c(S(=O)(=O)N3CCCCC3)c2)SC1=Nc1ccc(C)cc1C (centres undefined) | 0.794µM* | -1.3% | 0.4 | ?
CC(=O)/C(N=Nc1cc(C)ccc1O)=C(\C)O | 2µM* | -9.3% | . | .
Cc1cc(C(=O)CSc2nnnn2-c2ccc(O)cc2)c(C)n1C | 15.8µM* | -14.5% | . | .
C=CCN1C(=O)/C(=C/C=C2/N(CC)c3ccc(S(=O)(=O)N(C)C)cc3N2CC)SC1=S | 2.82µM* | 2.8% | . | .
COc1ccc(CCNC(=O)C2CCN(S(=O)(=O)N3CCCCCC3)CC2)cc1OC | 7.94µM* | 3.6% | -6.5 | -7.1%
O=C(NCCN1CCOCC1)C1CCN(S(=O)(=O)N2CCCCC2)CC1 | ? | 1.0% | -4.9 | -8.5%
CCCCN1C(=O)C(O)(CC(=O)c2ccccn2)c2ccccc21 (centres undefined) | 1µM* | -7.4% | . | .
O=C(CSc1nnc(-c2ccccc2F)n1CCc1ccccc1)Nc1ccc2[nH]c(=O)[nH]c2c1 | ? | 1.7% | 47.6 | -2.7%
CCN1C(=O)c2ccc(C(=O)Nc3nccs3)cc2C1=O | 4.47µM* | 1.3% | ? | -8.4%
CC(=O)Nc1ccc(S(=O)(=O)N(C2=NCC(C)S2)c2ccccc2)cc1 (centres undefined) | 12.6µM* | 0.7% | 280.4 | -16.3%
COc1ccccc1/C=C/C(C)=O | -12.8% | ? | 25.2 | -26.6%
COc1ccc(N=N/C(=C\O)C(=O)c2cccs2)cc1 | 14.1µM* | -5.7% | . | .
COC(=O)c1ccc(NC(C)C(=O)OC)c([N+](=O)[O-])c1 (centres undefined) | 3.8% | 5.0% | 63.1 | 1.1%
O=C(NC1CCCCCC1)C(=S)NCCc1ccccc1 | 11.2µM* | -7.3% | . | .
O=C(Cn1nnc(-c2ccccc2F)n1)Nc1cccc2ncccc12 | -2.1% | -6.1% | -81.8* | -5.4%
SMILES | ALDH1A1 block | JMJD2E inh | PNC assembly inh | HPGD block
O=C(O)c1ccc2c(=O)n(-c3ccc(F)cc3)c(=S)[nH]c2c1 | 5.6% | -5.0% | . | .
O=C(Cc1cccs1)Nc1ccc(S(=O)(=O)N2CCCC2)cc1 | 12.6µM* | 0.5% | . | .
CCCC[n+]1ccn(C2=C([O-])c3ccccc3C(=O)/C2=N\S(=O)(=O)c2ccccc2)c1 | ? | 0.0% | 42.1 | -14.6%
COc1ccc(CCNC(=O)/C=C/C(=O)O)cc1OC | 25.1µM* | -6.9% | . | .
CCOC(=O)N1CCN(C(=O)CNS(=O)(=O)c2cccs2)CC1 | 3.6% | 4.6% | 14.3 | 0.6%
CC1CCCN(C(=O)c2ccc(CNc3c(N4CCCCC4)c(=O)c3=O)cc2)C1 (centres undefined) | ? | 4.0% | 6.6 | 0.282µM*
O=C(c1ccco1)N1CCN(C(=O)C2CC2)CC1 | -11.0% | -0.3% | -6.0 | -4.1%
COC(=O)C1=C(C)OC(N)=C(C#N)C1c1ccccc1 (centres undefined) | ? | 6.4% | -25.4 | -21.5%
CC1CCCN(c2nc3c(c(=O)[nH]c(=O)n3C)n2Cc2ccccc2Cl)C1 (centres undefined) | 10µM* | -4.4% | -87.3* | -26.2%
